Compound activity (PubChem)
SARS PLP yeast: qHTS of Yeast-based Assay for SARS-CoV PLP; S. cerevisiae expressing SARS-CoV PLpro, growth rescue; Potency, µM (highest dose often 32.9 µM), for the others: top-dose activity, positive = growth rescue, hits mostly activators; 330,000 compounds, 0.19% hits; calls by dose curve; also: 0% is about no effect; nearly all actives have a fitted effect of over 55% in size
LmPK inhibitor: qHTS Assay for Inhibitors of Leishmania Mexicana Pyruvate Kinase (LmPK). 290,000 compounds, 0.37% hits. Q27686. Potency, µM (titrated, usually from 57.5 µM), without a hit: at the highest dose activity change, negative = inhibition, hits mostly inhibitors. AID 1721, 2009. purified LmPK, Kinase-Glo ATP luminescence, 1 h; also: % is scaled to controls: 0 for no effect and ±100 for the full control effect
Target sequence (Q27686 whole entry, looked up): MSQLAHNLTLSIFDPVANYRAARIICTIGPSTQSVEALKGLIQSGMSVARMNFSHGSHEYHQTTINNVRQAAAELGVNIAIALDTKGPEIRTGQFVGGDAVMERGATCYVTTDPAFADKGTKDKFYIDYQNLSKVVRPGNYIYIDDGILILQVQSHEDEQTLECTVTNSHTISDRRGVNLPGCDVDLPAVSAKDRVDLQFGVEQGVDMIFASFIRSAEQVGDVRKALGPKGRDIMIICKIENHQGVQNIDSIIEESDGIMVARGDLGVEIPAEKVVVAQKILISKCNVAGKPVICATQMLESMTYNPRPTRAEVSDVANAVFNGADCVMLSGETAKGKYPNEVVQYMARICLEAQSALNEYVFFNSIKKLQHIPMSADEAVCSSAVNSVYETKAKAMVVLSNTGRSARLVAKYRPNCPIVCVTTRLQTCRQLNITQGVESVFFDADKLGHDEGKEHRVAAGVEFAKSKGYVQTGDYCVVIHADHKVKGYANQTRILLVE
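0.1 nM LmPK, 0.5 mM PEP, 0.1 mM ADP; 50 mM imidazole pH 7.2, 7 mM MgCl2, 50 mM KCl; 1 h RT. Kinase-Glo luminescence readout, normalized to no-enzyme (full inhibition) and uninhibited wells.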
NS1 function inh: qHTS Assay for Inhibitors of Influenza NS1 Protein Function; Potency, µM (series often up to 46.1 µM), for inactives: top-dose activity, positive = more growth; 270,000 compounds, 0.4% hits; AID 2326, 2010; calls by dose curve; also: actives are rising curves; nearly all actives have a fitted effect of over 50% in size
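Growth recovery, yeast-based: influenza A NS1 expressed in S. cerevisiae causes slow growth, and suppressors are detected by OD600. The parent strain without NS1 is used as positive control.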
Tb PYK inh: qHTS of Trypanosoma Brucei Inhibitors; TbPYK enzyme, Kinase-Glo Plus ATP luminescence, 45 min; 410,000 compounds, 0.12% hits; Potency, µM (series often up to 76.8 µM), without a hit: top-dose activity, negative = inhibition, hits mostly inhibitors; AID 624173, 2012; pyruvate kinase (Trypanosoma brucei), Q57TT1; also: % is scaled to controls: 0 for no effect and ±100 for the full control effect; nearly all actives have a fitted effect of over 50% in size
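Luminescence from Kinase-Glo Plus, added after a 45-minute room-temperature reaction, served as the end-point read-out. The enzyme and substrate were preincubated with compound before ADP (130 uM final) initiated turnover. Concentration-effect curves came from normalized qHTS data.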
Sm TGR block: qHTS Assay for the Inhibitors of Schistosoma Mansoni Peroxiredoxins | Schistosoma mansoni thioredoxin glutathione reductase (TGR), Q962Y6 | purified TGR, DTNB reduction, TNB absorbance 405 nm | Potency, µM (doses to about 114 µM), for inactives: at the top dose activity change, negative = inhibition, most hits filed as inhibitors | 360,000 compounds, 3% hits | AID 485364, 2010; also: % is scaled to controls: 0 for no effect and ±100 for the full control effect; nearly all actives have a fitted effect of over 60% in size
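Kinetic colorimetric format: TGR-catalysed, NADPH-driven DTNB reduction monitored via TNB absorbance. Enzyme dispensed at 20 nM; compound exposure 15 min at room temperature before reaction start.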
RE007 growth inh: qHTS Assay for Inhibitors of the HIV-1 protein Vpr; S. pombe RE007 Vpr strain, BacTiter-Glo ATP luminescence, 24 h; Potency, µM (series often up to 92.2 µM), for inactives: at the highest dose activity change, negative = less growth, actives largely listed as inhibitors; 360,000 compounds, 0.21% hits; AID 651644, 2012; active = well fitted falling curve with a large enough effect; inconclusive = small, poorly fitted or top-dose-only effect; inactive = no such curve, though single readings can be large or run the other way; also: % is scaled to controls: 0 for no effect and ±100 for the full control effect; nearly all actives have a fitted effect of over 50% in size
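Fission yeast strain RE007, carrying one chromosomally integrated HIV-1 vpr copy, was seeded at OD 0.01 in PMG+AL medium with 23 nL pinned compound. After 24 h at 30 °C and 99% humidity, viability was read by BacTiter-Glo luminescence.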
* hit, by the source's call; ! = not confirmed by another sample; [ ] = another dose, or the depositor's remark. The list is not random: actives were taken first. Their share in the collection is about 3.3%. Unless noted, calls follow the shape of the dose curve; as a rule, active = well fitted curve in the direction sought with a large enough effect; inconclusive = small, poorly fitted or top-dose-only effect, or another doubt; inactive = no such curve, though single readings can be large; an effect the other way counts as inactive or inconclusive. Potency is read from the fitted curve at half-maximal effect.

`COc1cccc(N2CCN(C(=O)c3cnn(-c4ccc(C)cc4C)c3C3CCN(C(=O)OC(C)(C)C)CC3)CC2)c1` gave Tb PYK inh -9.1% and Sm TGR block 5.3%.
Screening CCN1C(=O)CC(Sc2ccccc2C(=O)O)C1=O (stereo unspecified) returned SARS PLP yeast -1.3%, LmPK inhibitor 2.2%, NS1 function inh 8.0%, Tb PYK inh -14.2%, Sm TGR block inconclusive and RE007 growth inh 4.7%.
`Cc1ccc(S(=O)(=O)Cc2cc(F)c([N+](=O)[O-])cc2[N+](=O)[O-])cc1` gave SARS PLP yeast -65.5%, LmPK inhibitor 3.2%, NS1 function inh -102.7%, Tb PYK inh -2.4%, Sm TGR block 1.78µM* and RE007 growth inh inconclusive.
For CCSc1nnc(NC(=O)c2cnccn2)s1 the results were SARS PLP yeast -0.9%, LmPK inhibitor -2.5%, NS1 function inh -39.0%, Tb PYK inh -3.4%, Sm TGR block 0.0% and RE007 growth inh -19.9%.
Cc1ccc(-c2ccc(C(=O)O)o2)cc1Cl was read as SARS PLP yeast -0.7%, LmPK inhibitor 1.8%, NS1 function inh -53.0%, Tb PYK inh -3.7%, Sm TGR block -28.5% and RE007 growth inh 30.9%.
Cc1ccc(/C=N/N(C)C2=NS(=O)(=O)c3ccccc32)o1 was read as SARS PLP yeast 0.4%, LmPK inhibitor 1.6% and Sm TGR block -9.1%.
For COc1ccc(C(=O)C2CCCN(C(=O)c3ccccc3C(C)=O)C2)cc1F (stereo unspecified) the results were SARS PLP yeast -0.2%, LmPK inhibitor 4.7%, NS1 function inh 5.5%, Tb PYK inh -1.4%, Sm TGR block 39.8µM* and RE007 growth inh 2.1%.
Screening COCCN(C(=O)CC1C(=O)NCCN1Cc1ccc(-c2ccccc2)cc1)C(C)C (stereo unspecified) returned SARS PLP yeast -0.2%, LmPK inhibitor -3.7%, NS1 function inh -6.2%, Tb PYK inh 0.3%, Sm TGR block 39.8µM* and RE007 growth inh 5.5%.
Screening CC(C)(C)NC(=O)C(c1ccc(Cl)cc1)N(Cc1ccco1)C(=O)CCl (stereo unspecified) returned SARS PLP yeast -3.9%, LmPK inhibitor -0.4%, NS1 function inh -2.1%, Tb PYK inh -13.9%, Sm TGR block 11.2µM* and RE007 growth inh -5.1%.
`Cc1ccc(C)c(/C(O)=C2\C(=O)C(=O)N(CCCN3CCOCC3)C2c2cccnc2)c1` (stereo unspecified) gave SARS PLP yeast 7.5%, LmPK inhibitor -3.3%, NS1 function inh 10.2%, Tb PYK inh 0.9%, Sm TGR block 28.2µM* and RE007 growth inh -17.5%.
COc1ccc(C(=O)Nc2ccc(N3CCCC3)cc2)cc1 was read as SARS PLP yeast -12.8%, LmPK inhibitor -23.1%, NS1 function inh 10.2%, Tb PYK inh -11.3%, Sm TGR block 56.2µM* and RE007 growth inh -22.3%.
`Cc1cc(C)n(-c2nc(C)c(C)c(=O)n2CC(=O)Nc2cccc([N+](=O)[O-])c2)n1` gave Tb PYK inh 1.0% and Sm TGR block 4.5%.
`Cc1ccc(CNC(=O)CS(=O)Cc2nc(-c3ccccc3C)oc2C)cc1` (stereo unspecified) gave SARS PLP yeast 6.1%, LmPK inhibitor -0.1%, NS1 function inh -5.4%, Tb PYK inh -11.3%, Sm TGR block 44.7µM* and RE007 growth inh -3.1%.
For O=C(CCCn1c(=O)[nH]c2cc(Cl)ccc2c1=O)NCC1CCCO1 (stereo unspecified) the results were SARS PLP yeast -1.8%, LmPK inhibitor 3.1%, NS1 function inh 5.6%, Tb PYK inh 0.9%, Sm TGR block -2.0% and RE007 growth inh 1.5%.
`CCOc1cc(CNC(=O)c2ccc3c(c2)NC(=O)C2CCCCN32)cc(OCC)c1OCC` (stereo unspecified) gave Tb PYK inh -0.6% and Sm TGR block 6.5%.
O=C(Nc1ccccc1)c1ccccc1O was read as SARS PLP yeast -23.5%, LmPK inhibitor -2.0%, NS1 function inh -109.8%, Tb PYK inh -8.2%, Sm TGR block -8.7% and RE007 growth inh -29.8%.
For CN1C(=O)N(C)C(=O)C2(Cc3c(ccc4ccccc34)N(C)C2)C1=O the results were SARS PLP yeast -5.6%, LmPK inhibitor 2.2%, NS1 function inh -10.0%, Tb PYK inh -7.4%, Sm TGR block -27.1% and RE007 growth inh -10.4%.
For CC(=O)n1cc([C@@H]2C=C(C(=O)NCc3ccccc3)O[C@H](OCCCCO)C2)c2ccccc21 the results were SARS PLP yeast -1.5%, LmPK inhibitor -0.9%, NS1 function inh 3.9%, Tb PYK inh -2.6%, Sm TGR block 50.1µM* and RE007 growth inh -4.4%.
`CC(=O)c1ccccc1OC(=O)c1ccc([N+](=O)[O-])o1` gave SARS PLP yeast 0.3%, LmPK inhibitor -1.2%, NS1 function inh -33.5%, Tb PYK inh 2.8%, Sm TGR block 15.8µM* and RE007 growth inh -9.1%.
Screening CCOc1cc(/C=N/NS(=O)(=O)c2ccccc2)ccc1OS(=O)(=O)c1ccc(C)cc1 returned SARS PLP yeast 6.2%, LmPK inhibitor 8.1%, NS1 function inh 20.5%, Tb PYK inh -4.6%, Sm TGR block -2.2% and RE007 growth inh 1.5%.
Screening CC(=O)NCc1nnc2c3ccccc3c(-c3ccccc3)nn12 returned SARS PLP yeast -0.8%, LmPK inhibitor -3.0%, NS1 function inh 9.5%, Tb PYK inh -0.2%, Sm TGR block 9.7% and RE007 growth inh 4.7%.
`CCSC1=NC(C)(C)C=C(/C=C/c2ccc(Cl)cc2Cl)N1` gave SARS PLP yeast -4.7%, LmPK inhibitor 0.3%, NS1 function inh -56.1%, Tb PYK inh -7.4%, Sm TGR block 17.8µM* and RE007 growth inh -15.5%.
Screening Cc1cccc(NC(=O)CCn2cnnn2)c1 returned SARS PLP yeast -4.7%, LmPK inhibitor 5.9%, Tb PYK inh 0.5%, Sm TGR block 89.1µM*! and RE007 growth inh -2.0%.
CC(=O)c1ccc(NC(=O)CCS(=O)(=O)c2ccc3c(c2)n(C)c(=O)c(=O)n3C)cc1 was read as SARS PLP yeast 7.6%, LmPK inhibitor -7.5%, NS1 function inh inconclusive, Tb PYK inh -1.8%, Sm TGR block 39.8µM* and RE007 growth inh 3.2%.
Screening CCCC(O)(c1ccc(Cl)cc1)C(CN1CCOCC1)c1ccccc1 (stereo unspecified) returned SARS PLP yeast -19.2%, LmPK inhibitor 12.8%, NS1 function inh -11.6%, Tb PYK inh 2.4%, Sm TGR block -14.3% and RE007 growth inh -8.3%.
For NC(N)=Nc1ccc2[nH]c3c(c2c1)C[C@@]1(O)[C@H]2Cc4ccc(O)c5c4[C@@]1(CCN2CC1CC1)C3O5 (stereo partly specified) the results were SARS PLP yeast 1.4%, Tb PYK inh -9.7% and RE007 growth inh -6.2%.
For O/N=C\c1ccc2noc(-c3ccc(Cl)cc3)c2c1 the results were SARS PLP yeast 0.6%, LmPK inhibitor -1.2%, NS1 function inh -4.8%, Tb PYK inh -4.3%, Sm TGR block 0.0% and RE007 growth inh 2.3%.
For CC1=CC(c2ccc(Cl)cc2)n2nc(NC(=O)c3ccccc3)nc2N1 (stereo unspecified) the results were SARS PLP yeast 5.6%, LmPK inhibitor 5.5%, NS1 function inh 4.5%, Tb PYK inh -3.4%, Sm TGR block 44.7µM* and RE007 growth inh 33.2%.
